Activity calls are given as the source filed them. The calls were made as follows: active = hit-call score of the fitted dose curve at least 0.9, where 1 is the maximum; inactive = score below 0.9.

The experiment is described as follows: CEETOX_H295R_OHPROG: CeeTox H295R High-throughput Steroidogenesis Assay for OH-Progesterone (OHPROG) (AID 2283435). The settings on record: actives raise or lower the signal. How it is done: CEETOX_H295R is a cell-based, multiplexed-readout assay that uses H295R, a human adrenal gland cell line, with measurements taken at 48 hours after chemical dosing in a 96-well plate.CEETOX_H295R_OHPROG is one of 23 assay component(s) measured or calculated from the CEETOX_H295R assay. It is designed to make measurements of hormone induction, a form of inducible reporter, as detected with absorbance signals by HPLC-MS-MS technology.Data from the assay component CEETOX_H295R_OHPROG was analyzed into 1 assay endpoint. This assay endpoint, CEETOX_H295R_OHPROG, was analyzed with bidirectional fitting relative to DMSO as the negative control and baseline of activity. Using a type of inducible reporter, gain or loss-of-signal activity using HPLC-MS-MS was used to understand synthesis of 17alpha-hydroxyprogesterone in H295R cell line at 48hr of chemical exposure. To generalize the intended target to other relatable targets, this assay endpoint is annotated to the steroid hormone intended target family, where the subfamily is progestagens.
Cell culture and media preparation procedures were conducted in accordance with OECD Test No. 456 guidelines, with minor modifications. H295R cells (ATCC CRL-2128) were expanded for 5 passages and frozen in batches in liquid nitrogen. Prior to the steroidogenesis assay, H295R cells were thawed and passed at least 4 times. The maximum passage was 10. Cells were maintained in a 1:1 mixture of DMEM/F12 supplemented with 5ml/L ITS+ Premix (BD Bioscience) and 12.5 ml/L Nu-Serum (BD Bioscience). After seeding cells into 96-well plates at 50-60% confluency, cells were allowed to adhere overnight. Prior to chemical testing, culture medium was replaced with 175 uL medium containing 10 uM forskolin to stimulate steroidogenesis for 48 hours. Following prestimulation, forskolin medium was replaced with medium containing test chemical solubilized in DMSO (ensuring a final concentration of 0.1% DMSO). Test chemicals were incubated for 48 hours, then the medium was removed and split into 2 vials containing approximately 75uL each, and stored at -80 C prior to hormone analysis. For steroid quantification, media samples were shipped to OpAns, LLC (Durham, NC) on dry ice, and samples were thawed to room temperature prior to liquid-liquid extraction. Steroid hormones were extracted from media samples using methyl tertbutyl ether (MTBE). An extra derivatization with dansyl chloride was included for estrogen (estrone and estradiol) detection only. Steroid hormones were separated by HPLC, eluted using a reverse phase C18 gradient with electrospray positive ionization, followed by quantification by tandem mass spectrometry (MS/MS). Data were acquired on a MassHunter Workstation Acquisition version B03.01 (Agilent Technologies, Inc.) and processed using MassHunter Quantitative Analysis for QQQ. Accuracy was determined for each hormone analyte from 3 standards to determine upper and lower limits of quantification (ULOQ and LLOQ, respectively) using a 7-point standard curve. Precision and accuracy of the extraction and quantification methods were calculated as the percent relative standard deviation (%RSD) of the spiked standards and percent spiked standard recovered, respectively. […] Test medium was removed following chemical exposure, and cell viability was evaluated in the same wells by MTT. MTT procedures were as follows: after removal of test medium, 500 uL of 0.5 mg/ml of 3-[4,5-dimethylthiazol-2-y]2,5-diphenyltetrazoliumbromide solution was added to the cells. Following a 4-hour incubation at 37 C and 5% CO2 to allow formazan-crystal formation, the MTT solution was removed and blue formazan salt crystals were solubilized using 500uL anhydrous isopropanol with shaking for 20 minutes. Absorbance was read at 570 and 650nm using a Packard Fusion microplate reader. Background correction of absorbance units was used to determine percent change relative to controls. […]
Regarding `CNC(=O)Oc1cc(C)c(SC)c(C)c1`, the call was inactive.

On to `O=CNC(N1CCN(C(NC=O)C(Cl)(Cl)Cl)CC1)C(Cl)(Cl)Cl` (stereo not drawn), for which the call was inactive.

`O=C=Nc1ccccc1`: the molecule was classed as inactive.

Consider `Oc1cc(Cl)ccc1Cl`, for which the concentration at half-maximal activity (AC50) is 25.8 µM (active).

Regarding `CCOP(=O)(OCC)Oc1ccc([N+](=O)[O-])cc1`, the molecule was classed as inactive.

`O=C(NC(=O)c1c(F)cccc1F)Nc1ccc(Oc2ccc(C(F)(F)F)cc2Cl)cc1F`: the half-maximal activity concentration (AC50) is 1.37 µM (active).

As to `c1ccc(Nc2ccc3ccccc3c2)cc1`, the AC50 was 5.24 µM (active).

Turning to `Cc1ccc(OP(=O)(Oc2ccc(C)cc2)Oc2ccc(C)cc2)cc1` (tested in a mixture with another compound), the molecule was called inactive.

With `CC(C)(C)C(O)C(Oc1ccc(-c2ccccc2)cc1)n1cncn1` (stereo not drawn), the AC50 was 0.0566 µM (active).

For `C=CC(=O)OCCO`, the molecule was classed as inactive.

On to `CC(=O)c1cc2c(cc1C)C(C)(C)C(C)CC2(C)C` (stereo not drawn), for which the result was inactive.

`Nc1ccc(Cl)c(Cl)c1`: the half-maximal activity concentration (AC50) was 33.3 µM (active).

Turning to `CC(Cc1ccc(C(C)(C)C)cc1)CN1C[C@@H](C)O[C@@H](C)C1` (stereo partly drawn), the half-maximal activity concentration (AC50) was 0.316 µM (active).

These data come from PubChem BioAssay (EPA / NIEHS).
